Source: PubChem BioAssay AID1053127 (Broad Institute, 2014)
Potency and affinity values are given separately.

assay: CTGF mRNA reduction under YAP1 overexpression, dose response, mechanism study for YAP1 pathway inhibitor project, DLD1 cells, RT-qPCR, cherry-pick (AID 1053127); details: DLD1 YAP1-overexpressing, 24 h; series mostly up to 26 µM; CTGF fold change (delta-delta-Ct), lower = inhibition: at the top concentration;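 active = compounds whose fitted curve of lowered CTGF expression reaches half effect within a set concentration limit; inconclusive = flat moderate drop in CTGF, or unreliable curve fit; inactive = the rest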

CTGF fold change (delta-delta-Ct), lower = inhibition, inactive:
C[C@@H]1CN([C@@H](C)CO)C(=O)Cc2cc(NC(=O)C3CCCCC3)ccc2O[C@@H]1CN(C)Cc1ccc(Cl)c(Cl)c1 1.43 unspecified [at 23.5 µM]
O=C(CC1CC1)N1CC(=O)N2[C@@H](CO)[C@H](c3ccc(/C=C/c4ccccc4)cc3)[C@@H]2C1 1.06 unspecified
O=C(CC1CC1)N1CC(=O)N2[C@H](CO)[C@@H](c3ccc(C#Cc4cccc(F)c4)cc3)[C@H]2C1 0.887 unspecified
C[C@@H]1CN([C@H](C)CO)C(=O)CCCn2nncc2CO[C@@H]1CN(C)C(=O)c1cc(-c2ccccc2)on1 0.649 unspecified
COc1ccc(CN(C)C[C@H]2Oc3ccc(NC(=O)Nc4ccc5c(c4)OCO5)cc3CC(=O)N([C@@H](C)CO)C[C@H]2C)cc1 0.62 unspecified
COc1cccc(-c2ccc([C@@H]3[C@@H](C#N)N(C(=O)Cc4ccncc4)[C@@H]3CO)cc2)c1 1.08 unspecified
O=C(Nc1ccc2c(c1)[C@H]1C[C@@H](CC(=O)N3CCc4ccccc4C3)O[C@H](CO)[C@H]1O2)c1ccc2c(c1)OCO2 0.876 unspecified
COc1ccc([C@H]2C/C=C\C[C@@H](c3ccc4c(c3)OCO4)NC(=O)[C@@H](c3ccccc3)CC(=O)N2)c(OC)c1 2.27 unspecified
COc1ccc(S(=O)(=O)Nc2ccc3c(c2)C(=O)N([C@@H](C)CO)C[C@H](C)[C@@H](CN(C)S(=O)(=O)c2ccc(Cl)cc2)OCCCC[C@@H](C)O3)cc1 1.31 unspecified
COCC(=O)N1CC[C@@H]2[C@H](CO)Nc3ccc(C#Cc4ccc(F)cc4)cc3[C@@H]21 0.882 unspecified
CCC(=O)N1C[C@H](C)[C@@H](OC)CN(C)C(=O)c2cc(NC(=O)Nc3ccc(Cl)cc3)ccc2OC[C@@H]1C 1.62 unspecified
